Sampled rows, rich in hits. Any-hit rate of the full collection: about 3.5%.
FBW7 activator = human FBW7 E3 ligase activation, primary screen; Q969H0; AlphaScreen FBW7–phospho-cyclin E peptide binding, activator screen; normalized activity (activation), % at 26.1 µM; 650,000 tested, 0.13% active; in the data active means normalized activity above about 1.9%;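 further: purified mutant Fbw7 with reduced substrate affinity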
MITF inh = blocks human microphthalmia-associated transcription factor | AID 1259374 | AlphaScreen MITF homodimerization, bead proximity signal | inhibition, % at 2.6 µM | 650,000 tested, 0.91% active; in the data active means inhibition above about 50%;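 further: 0% = vehicle wells with protein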
GPR151 ag = activators of human GPR151; Q8TDV0; PathHunter beta-arrestin GPR151 cells, luminescence; activation, % at 11.2 µM; 650,000 tested, 1% active; in the data active means activation above about 4.9%;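 further: 0% = median of compound wells and 100% = cells with positive control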
Target sequence (Q8TDV0 whole entry, looked up): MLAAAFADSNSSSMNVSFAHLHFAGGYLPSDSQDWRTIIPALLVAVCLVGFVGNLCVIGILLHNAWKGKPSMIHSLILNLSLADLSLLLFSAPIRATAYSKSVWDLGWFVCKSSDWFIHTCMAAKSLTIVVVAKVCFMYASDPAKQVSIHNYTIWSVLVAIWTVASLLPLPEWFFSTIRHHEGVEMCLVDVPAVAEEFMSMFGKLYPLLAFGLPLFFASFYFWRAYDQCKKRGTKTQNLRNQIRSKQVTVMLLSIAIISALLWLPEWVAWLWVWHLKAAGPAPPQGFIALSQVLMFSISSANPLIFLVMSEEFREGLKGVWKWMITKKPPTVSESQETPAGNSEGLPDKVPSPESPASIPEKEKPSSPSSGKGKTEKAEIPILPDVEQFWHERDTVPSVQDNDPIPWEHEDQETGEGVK
TEAD-YAP block = TEAD-YAP interaction inhibition; HEK-TIYL cells, TEAD-Gal4/YAP UAS-luciferase luminescence; inhibition, % at 9.12 µM; 640,000 tested, 1.4% active; in the data active means inhibition above about 32%;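 further: 0% = median of test compound wells and 100% = reference inhibitor wells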
MITF confirm = human MITF inhibition, confirmation; shares compounds with MITF inh; AlphaScreen MITF homodimerization, biotin/His-MITF beads; inhibition, % at 2.6 µM; 4,700 tested, 16% active; AID 1259372;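 active means inhibition above a cutoff derived from the DMSO control wells, cut at about 28% in these data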;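 further: 0% = MITF dimer wells with DMSO only; inhibitors lower the bead chemiluminescence by keeping MITF from dimerizing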
AlphaScreen DR = optically interferes with AlphaScreen signal in dose response; shares compounds with MITF inh; AlphaScreen optical interference counterscreen, cell-free; IC50, µM; 480 tested, 6% active; AID 1259373; call rule not given here
AlphaScreen intf2 = AlphaScreen optical interference, counter-screen; shares compounds with MITF inh; AID 1259376; LysRS AlphaScreen counterscreen, signal interference, triplicate; inhibition, % at 2.6 µM; 4,700 tested, 7.6% active;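 active means inhibition above a cutoff derived from the DMSO control wells, cut at about 30% in these data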
GPR151 confirm = confirmation of human GPR151 activators; AID 1508609; activation, % at 11.2 µM; GPR151 PathHunter beta-arrestin cells, luminescence, 90 min; % of EA-reagent control over plate median; shares compounds with GPR151 ag; 6,700 tested, under 10 active;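 active means mean percent activation across replicates above the confirmation screen cutoff of 4.91%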
GPR119 counter = counter-screen for GPR151 activators: effect on human GPR119; shares compounds with GPR151 ag; GPR119 PathHunter beta-arrestin cells, luminescence, 90 min; 0 = compound-well median, 100 = enzyme-acceptor control; activation, % at 11.2 µM; 6,700 tested, 0.3% active;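 active means mean percent activation in the counterscreen above 29.09%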;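 further: counterscreen on off-target GPR119 to flag nonselective hits from the GPR151 activator screen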
* marks the source's active call; other numbers are inactive results.

COc1ccccc1NS(=O)(=O)c1ccc(Cl)c(C(=O)Nc2ccc(Cl)cc2)c1 was read as FBW7 activator 0, MITF inh 6, GPR151 ag 9.6*, TEAD-YAP block 9, GPR151 confirm 0 and GPR119 counter -8.
Screening CC(C)CCNC(=O)CC1Nc2c3ccccc3nc(=S)n2C1=O (centres undefined) returned FBW7 activator 0, MITF inh -3, GPR151 ag -1 and TEAD-YAP block 2.
`Cc1ccc(OCCCN2CCN(C)CC2)c([N+](=O)[O-])c1` gave FBW7 activator 0, MITF inh 76*, GPR151 ag 5.2*, TEAD-YAP block 11, MITF confirm -7, AlphaScreen intf2 -4, GPR151 confirm 0 and GPR119 counter -6.
For Cc1sc(NC(=O)Cc2ccccc2[N+](=O)[O-])nc1-c1ccccc1 the results were FBW7 activator 0, MITF inh 11, GPR151 ag -1 and TEAD-YAP block 8.
CS(=O)(=O)N1N=C(c2c(-c3ccccc3)c3cc(Cl)ccc3[nH]c2=O)CC1c1ccccc1 (centres undefined) was read as FBW7 activator 0, MITF inh -6, GPR151 ag -1 and TEAD-YAP block 1.
`CCc1ccccc1NC(=S)N(Cc1cccc(Br)c1)CC1CCC(C(=O)O)CC1` (centres undefined) gave FBW7 activator 0, MITF inh 2, GPR151 ag 7.9*, TEAD-YAP block 11, GPR151 confirm 0 and GPR119 counter 8.
For COc1ccccc1CNC(=O)CSc1cc(C)[nH]c(=O)n1 the results were FBW7 activator 0, MITF inh -17, GPR151 ag 12*, TEAD-YAP block 1, GPR151 confirm 0 and GPR119 counter 7.
For CCOC(=O)C(=O)Nc1cc(OCC)c(NC(=O)c2ccccc2C)cc1OCC the results were FBW7 activator 0, MITF inh 10, GPR151 ag 1 and TEAD-YAP block -1.
For COc1ccc(-n2c(SC)nc3scc(-c4ccc(Cl)cc4)c3c2=O)cc1 the results were FBW7 activator 0, MITF inh 4, GPR151 ag 1 and TEAD-YAP block 9.
CN1CCN(c2cc(-c3cccc(C(F)(F)F)c3)nc(-c3ccccn3)n2)CC1 was read as FBW7 activator 0, MITF inh 4, GPR151 ag 0 and TEAD-YAP block 11.
COc1ccc(Cl)cc1NC(=O)CCn1nc(C)c(C)c1C was read as FBW7 activator 0, MITF inh 4, GPR151 ag 0 and TEAD-YAP block -15.
Screening Cc1cc(Cl)ccc1N(CC(=O)NCC1CCCO1)S(=O)(=O)c1ccccc1 (centres undefined) returned FBW7 activator 1, MITF inh 73*, GPR151 ag -1, TEAD-YAP block 14, MITF confirm 4 and AlphaScreen intf2 9.
For COc1ccc(N2CCN(S(=O)(=O)c3cc4c5c(c3)CCC(=O)N5CCC4)CC2)cc1 the results were FBW7 activator 0, MITF inh 9, GPR151 ag 4 and TEAD-YAP block 2.
`CCc1noc(-c2[nH]c3ccccc3c2C(=O)C(=O)N(C)C)c1C` gave FBW7 activator 0, MITF inh -4, GPR151 ag -1 and TEAD-YAP block 3.
For Cc1ccccc1OCCOCCn1cnc2ccccc21 the results were FBW7 activator 0, MITF inh 72*, GPR151 ag 4.9*, TEAD-YAP block 15, MITF confirm 14, AlphaScreen intf2 19, GPR151 confirm 0 and GPR119 counter 14.
For CC1CCCN(C(=O)C2CCN(Cc3cccc(O)c3)CC2)C1 (centres undefined) the results were FBW7 activator 0, MITF inh 18, GPR151 ag 0 and TEAD-YAP block 2.
Cc1cccc(NC(=O)C2C3C=CC(C4CC34)C2C(=O)O)c1C (centres undefined) was read as FBW7 activator 0, MITF inh 55*, GPR151 ag 4, TEAD-YAP block 5, MITF confirm 17 and AlphaScreen intf2 15.
NC(=O)c1c(NC(=O)CN(C(=O)C2CC2)C2CCCC2)sc2c1CCCC2 was read as FBW7 activator 0, MITF inh 10, GPR151 ag 0 and TEAD-YAP block 3.
`CC(C)(C)c1ccc(C(=O)Nc2cc(C(=O)N3CCC(Cc4ccccc4)CC3)ccc2N2CC3CC(C2)c2cccc(=O)n2C3)cc1` (centres undefined) gave FBW7 activator 0, MITF inh 3, GPR151 ag 0 and TEAD-YAP block -2.
Screening O=C(NCC1Cc2cccc(-c3cnccn3)c2O1)c1csc(-c2cccs2)n1 (centres undefined) returned FBW7 activator 0, MITF inh -13, GPR151 ag 1 and TEAD-YAP block -6.
For COC(=O)c1c(NC(=O)CCCOc2ccc(C(C)(C)C)cc2)sc2c1CCC2 the results were FBW7 activator 0, MITF inh 6, GPR151 ag 3 and TEAD-YAP block -5.
Screening CC1(C2CCN(C(=O)/C=C/c3cccs3)CC2)NC(=O)N(Cc2ccc(F)cc2)C1=O (centres undefined) returned FBW7 activator 0, MITF inh 19, GPR151 ag -1 and TEAD-YAP block 4.
Screening CCN1CCN(CCOc2ccc(Cl)c(C)c2C)CC1 returned FBW7 activator 0, MITF inh 75*, GPR151 ag 7.7*, TEAD-YAP block 0, MITF confirm 13, AlphaScreen intf2 11, GPR151 confirm 1 and GPR119 counter 1.
`O=C1Nc2ccc(S(=O)(=O)NCc3ccccc3)cc2C1=O` gave FBW7 activator 0, MITF inh 79*, GPR151 ag 6.1*, TEAD-YAP block 12, MITF confirm 57*, AlphaScreen DR >6.1, AlphaScreen intf2 13, GPR151 confirm 0 and GPR119 counter -10.
For CCC(C)c1ccccc1OCCNCCN(C)C (centres undefined) the results were FBW7 activator 0, MITF inh 67*, GPR151 ag 1, TEAD-YAP block -1, MITF confirm 59*, AlphaScreen DR >6.5 and AlphaScreen intf2 16.
Screening COc1ccc(OCCn2c(-c3ccc(Cl)cc3)nc3ccccc3c2=O)cc1 returned FBW7 activator 0, MITF inh -3, GPR151 ag -1 and TEAD-YAP block -10.
Screening COc1cc(C(=O)N2CCN(Cc3ccccc3C(F)(F)F)CC2)cc(OC)c1OC returned FBW7 activator 0, MITF inh 59*, GPR151 ag 12*, TEAD-YAP block 6, MITF confirm 3, AlphaScreen intf2 10, GPR151 confirm 1 and GPR119 counter 26.
For Cc1cc(NC(=O)C2Cc3ccccc3C(=O)O2)no1 (centres undefined) the results were FBW7 activator 0, MITF inh -15, GPR151 ag -2 and TEAD-YAP block -7.

Source: PubChem BioAssay (The Scripps Research Institute Molecular Screening Center)
